PubChem BioAssay (NCI)
Compounds without any hit were thinned out: in the full panel of roughly 83,000, 20% have a hit.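 Plates (96-well) were seeded with cells, treated with compound at one concentration, and incubated for 48 hours before percent growth was determined.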 Unmarked numbers belong to inactive results. Activity calls are given as the source filed them. Rule for the calls: active = growth percent below 10; inactive = the rest.

Assays:
Assay in all cases: NCI-60 one-dose screen, 48 h (100 = growth as untreated, 0 = no growth, -100 = all killed)
Details in all cases: 10 µM unless noted
NCI-H23 lung = tested on: NCI-H23 lung
NCI-H226 lung = tested on: NCI-H226 lung
NCI-H322M lung = tested on: NCI-H322M lung
HOP-62 NSCLC = tested on: HOP-62 NSCLC
NCI-H460 lung = tested on: NCI-H460 lung
A549/ATCC NSCLC = tested on: A549/ATCC NSCLC
786-0 renal = tested on: 786-0 renal
COLO 205 colon = tested on: COLO 205 colon
DU-145 prostate = tested on: DU-145 prostate
K-562 leukemia = tested on: K-562 leukemia
MALME-3M melanoma = tested on: MALME-3M melanoma
MDA-MB-231 breast = tested on: MDA-MB-231 breast
RXF 393 renal = tested on: RXF 393 renal
SF-268 CNS = tested on: SF-268 CNS
SF-539 CNS = tested on: SF-539 CNS
UACC-257 melanoma = tested on: UACC-257 melanoma
M14 melanoma = tested on: M14 melanoma
SF-295 CNS = tested on: SF-295 CNS

SMILES	growth (NCI-H23 lung)	growth (NCI-H226 lung)	growth (NCI-H322M lung)	growth (HOP-62 NSCLC)	growth (NCI-H460 lung)	growth (A549/ATCC NSCLC)	growth (786-0 renal)	growth (COLO 205 colon)	growth (DU-145 prostate)	growth (K-562 leukemia)	growth (MALME-3M melanoma)	growth (MDA-MB-231 breast)	growth (RXF 393 renal)	growth (SF-268 CNS)	growth (SF-539 CNS)	growth (UACC-257 melanoma)	growth (M14 melanoma)	growth (SF-295 CNS)
O=C(O)COc1ccc([N+](=O)[O-])cc1Cl	108%	108%	99.8%	90.5%	108%	100%	98.7%	110%	118%	99.5%	107%	115%	108%	109%	98%	91.6%	107%	
CCCCCCCCCCCCCCCCCCOP(=O)(O)O	106%	98.8%	103%	100%	101%	105%	116%	111%	116%	110%	112%	96.6%	114%	109%	104%	113%	99.4%	
CN(CCC#N)c1ccc(/C=C(\C#N)c2cccc(C(F)(F)F)c2)cc1	66.2%	65.7%	86.5%	81.7%	74%	36.3%	74.9%	49.5%	82.5%	21%	58.2%	58.8%	71.7%	81.7%	68%		55.9%	95.8%
CCCCCCC(C(=O)OCC)(C(=O)OCC)C1CCCCCC1	107%	99.6%	96.6%	91.9%	106%	96%	115%	102%	120%	100%	108%	101%	104%	121%	92.8%		106%	105%
CC(O)CCC(C)[N+](=O)[O-] (stereo unspecified)	111%	109%	98.7%	95.4%	109%	96.3%	101%	111%	111%	99.9%	106%	110%	119%	104%	99%	102%	106%	
Cc1c(C(N)=O)sc2c1c(=O)n(Cc1ccccc1)c1nnc(S(C)(=O)=O)n21	97.1%	96.2%	107%	78.8%	91.3%	102%	108%	93.8%	101%		92.4%	101%	49.3%	96.7%		80.8%	76%	89.4%
NCCCOc1cc(Cl)ccc1NC(=O)c1cc2ccccc2cc1OCCCN	-62.3% (active)	-28.9% (active)	-1.29% (active)	-94.3% (active)	-91% (active)	-93.6% (active)	-89.2% (active)	-88% (active)	-90% (active)	0.57% (active)	-4.21% (active)	-65% (active)	-5.16% (active)	-73.6% (active)	-88.8% (active)		-88.5% (active)	-62% (active)
Cn1c2ccccc2c2ccccc21	99%	103%	94.9%	90.8%	110%	108%	105%	104%	106%	89.3%	101%	108%	111%	103%	108%	94.8%	99.3%	
COC(=O)[C@H](Cc1cn(C)cn1)NC(=O)[C@H](CC(=O)OCc1ccccc1)NC(=O)Nc1cc(C(F)(F)F)cc(C(F)(F)F)c1	-83.9% [100 µM] (active)	-52.9% [100 µM] (active)	-96.7% [100 µM] (active)	-100% [100 µM] (active)	-62.8% [100 µM] (active)	-80.9% [100 µM] (active)	-92% [100 µM] (active)	-93.7% [100 µM] (active)	-94.5% [100 µM] (active)	-60.2% [100 µM] (active)	-94.4% [100 µM] (active)	-93% [100 µM] (active)	-81.8% [100 µM] (active)	-91.4% [100 µM] (active)	-94.6% [100 µM] (active)	-94.9% [100 µM] (active)	-93.6% [100 µM] (active)	
COC(=O)c1cc(=O)nc(N/N=C/c2ccccc2O)s1	89%	101%	67.2%	90.7%	94.5%	94.4%	95.1%	93%	111%	78.8%	82.5%	83.8%	99.7%	88.1%	106%		95.2%	81.4%
CC[n+]1c(C)ccc2cc(C)ccc21	96%	93.6%	111%	97.5%	110%	75.3%		101%	126%	91.2%	131%	91.7%	111%	102%	110%	105%		119%
CSc1nc(N)n2nccc2n1	107%	83.9%	102%	89.6%	104%	102%	97.2%	105%	117%	96.6%	95.3%	100%	112%	118%			101%	95.7%
O=C(CBr)OCc1ccc([N+](=O)[O-])o1	97.2%	104%	132%	96.8%	91.6%	100%		100%	108%	111%	107%	101%	94.8%	88.6%	103%	88.5%		96.5%
COc1cc2c(c3c1c(=O)c1cccc(F)c1n3C)C=CC(C)(C)O2	99%	110%	79.5%	99.2%	102%	89.4%	103%	102%	92.9%	74.6%	75.9%	58.4%	88.8%	102%	89%		101%	91.8%
COC(=O)[C@H](Cc1cn(C)cn1)NC(=O)[C@@H](NC(=O)Nc1cc(C(F)(F)F)cc(C(F)(F)F)c1)C(C)(C)C	-64.7% [100 µM] (active)	64.7% [100 µM]	-35.3% [100 µM] (active)	-84.2% [100 µM] (active)	-56.3% [100 µM] (active)	14.8% [100 µM]	-88.2% [100 µM] (active)	-74.6% [100 µM] (active)	-92.3% [100 µM] (active)	-12.5% [100 µM] (active)	-86.9% [100 µM] (active)	-89.6% [100 µM] (active)	-87.4% [100 µM] (active)	-90.4% [100 µM] (active)	-84.4% [100 µM] (active)	-74.2% [100 µM] (active)	-85.2% [100 µM] (active)	
CCOC(=O)c1csc(-c2ccc(COC(=O)c3ccccc3)o2)n1	108%	104%	93.2%	99.5%	109%	99.7%	102%	114%	130%	102%	95.8%	107%	106%	118%	107%		106%	84.4%
CCCCCCCCC(=O)Nc1ccc(O)cc1	92.3%	104%	88.1%	99.3%	105%		95.9%	94.9%	103%	91.2%	87.7%	92.1%	101%	92%	88.9%		107%	101%
CC#Cc1nc(Nc2cc(C)[nH]n2)c2ccccc2n1	2.12% [100 µM] (active)	-27.7% [100 µM] (active)	9.12% [100 µM] (active)	-23.1% [100 µM] (active)	3.75% [100 µM] (active)	1.41% [100 µM] (active)	7.19% [100 µM] (active)	-100% [100 µM] (active)	-4.22% [100 µM] (active)	9.48% [100 µM] (active)	-45.3% [100 µM] (active)	-34.5% [100 µM] (active)	-51% [100 µM] (active)	-72.5% [100 µM] (active)	1.15% [100 µM] (active)	-19.9% [100 µM] (active)	-27.3% [100 µM] (active)	
